The values below come from paper PMC5540273 (PLoS ONE, 2017).

Test systems include PIK3CG; PIKFYVE; PIM1; PIM2; PIM3; PIP5K1A; PIP5K1C; PIP5K2B; PKMYT1; PKN1; PKN2; PLK2; PLK3; PLK4; PRKCD; PLK1.
Common to all, as to details: concentration: 1 μM, replicates: in singlicate; n = 1
In a further experiment the test system is T1, PIK4CB.
T1 construct: gene PI4KB

A further experiment relates to T2, PIP5K2C.
T2 construct: gene PIP4K2C

A further experiment relates to T3, PKAC-alpha.
T3 construct: gene PRKACA

For a further experiment, the system named is T4, PKAC-beta.
T4 construct: gene PRKACB

Structures are written as SMILES.
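Further: KINOMEscan kinase panel screen.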

In the case of `COc1cc2ncn(-c3cc(OCCCc4ccccc4)c(C(N)=O)s3)c2cc1OC` [GSK205189], the “%Inh” value with PIK3CG, with PIK4CB, in the experiment on PIKFYVE, in the experiment on PIM1, with PIM2 and in the experiment with PIM3 was 0% in each case. The “%Inh” value came out at 0% with PIP5K1A; 69% with PIP5K1C; 0% in the experiment with PIP5K2B; 9% in the experiment with PIP5K2C; 0% in the experiment on PKAC-alpha; 5% with PKAC-beta. In addition, the “%Inh” value came to 0% in the experiment on PKMYT1; 0% with PKN1; 16% in the experiment with PKN2; 98.2% with PLK2; 92.3% in the experiment with PLK3; 0% with PLK4. For the same compound, the “%Inh” value in the experiment with PRKCD is 0%.

On to `COc1cc(Nc2ccnc3ccc(C(F)(F)F)cc23)cc(OC)c1OC` [GW577382], for which the “%Inh” value with PIK3CG was determined as 0%; with PIK4CB, 0%; in the experiment with PIKFYVE, 0%; with PIM1, 2%; with PIM2 it was 0%; in the experiment on PIM3, 0%. The “%Inh” value in the experiment with PIP5K1A is 0%; with PIP5K1C, 54%; with PIP5K2B, 10%; in the experiment with PIP5K2C, 50%; with PKAC-alpha, 14%; in the experiment with PKAC-beta, 4%. For the same compound, the “%Inh” value was 6% in the experiment on PKMYT1; 0% in the experiment with PKN1; 0% in the experiment on PKN2; 12% with PLK1; 0% with PLK2; 0% with PLK3. The “%Inh” value turned out to be 50% with PLK4 and 15% in the experiment on PRKCD.

With `COc1cccc(-n2cnc3c(N)ncnc32)c1` [SKF-97416], the “%Inh” value with PIK3CG was determined as 44%; in the experiment on PIK4CB, 41%; in the experiment on PIKFYVE it was 41%; in the experiment on PIM1 it was 20%; in the experiment with PIM2, 14%; in the experiment on PIM3, 24%. Further, the “%Inh” value with PIP5K1A came out at 2%; with PIP5K1C it was 13%; in the experiment on PIP5K2B it was 0%; in the experiment on PIP5K2C, 0%; with PKAC-alpha, 11%; in the experiment with PKAC-beta, 20%. Moreover, the “%Inh” value in the experiment with PKMYT1 was 10%; with PKN1, 0%; in the experiment on PKN2, 24%; in the experiment with PLK1, 58%; with PLK2 it was 43%; in the experiment on PLK3, 18%. Further, the “%Inh” value in the experiment with PLK4 came to 21%; in the experiment with PRKCD, 6%.

For the compound `CCc1nc(-c2cccc(C)c2)c(-c2ccncc2)s1`, the “%Inh” value is 0% in the experiment with PIK3CG; 0% in the experiment on PIK4CB; 39% with PIKFYVE; 17% in the experiment on PIM1; 0% with PIM2; 29% in the experiment on PIM3. The “%Inh” value in the experiment on PIP5K1A is 0%; with PIP5K1C it was 36%; in the experiment with PIP5K2B, 19%; in the experiment with PIP5K2C, 25%; with PKAC-alpha, 0%; with PKAC-beta it was 7%. For the same compound, the “%Inh” value was 8% in the experiment on PKMYT1; 6% with PKN1; 0% with PKN2; 0% in the experiment with PLK1; 0% with PLK2; 14% with PLK3. The “%Inh” value in the experiment on PLK4 and in the experiment with PRKCD was 0% throughout.

Take `COc1ccc(-n2cnc3c(N)ncnc32)cc1` [SKF-97236]: the “%Inh” value in the experiment on PIK3CG was 51%; with PIK4CB it was 23%; in the experiment on PIKFYVE it was 0%; in the experiment with PIM1 it was 19%; in the experiment with PIM2, 0%; in the experiment with PIM3 it was 0%. The “%Inh” value was 0% in the experiment on PIP5K1A; 33% with PIP5K1C; 6% in the experiment on PIP5K2B; 6% in the experiment with PIP5K2C; 0% with PKAC-alpha; 19% in the experiment on PKAC-beta. Also, the “%Inh” value with PKMYT1 came to 17%; in the experiment on PKN1, 46%; in the experiment with PKN2 it was 0%; in the experiment with PLK1, 18%; in the experiment with PLK2 it was 3%; with PLK3, 2%. Moreover, the “%Inh” value amounted to 1% in the experiment on PLK4 and 9% in the experiment with PRKCD.

For `OCCCNc1nccc(-c2c(-c3cccc(C(F)(F)F)c3)nn3cc(C(F)(F)F)ccc23)n1` [GW630813], the “%Inh” value in the experiment on PIK3CG worked out at 0%; in the experiment with PIK4CB, 0%; in the experiment on PIKFYVE, 0%; in the experiment with PIM1 it was 9%; in the experiment on PIM2, 0%; in the experiment on PIM3 it was 0%. Further, the “%Inh” value is recorded as 30% with PIP5K1A; 66% in the experiment with PIP5K1C; 2% with PIP5K2B; 38% with PIP5K2C; 0% in the experiment on PKAC-alpha; 0% in the experiment on PKAC-beta. The “%Inh” value in the experiment with PKMYT1, in the experiment with PKN1, with PKN2, in the experiment with PLK1, in the experiment on PLK2 and in the experiment on PLK3 was 0% each time. The “%Inh” value in the experiment on PLK4 was found to be 12%; with PRKCD, 0%.

Take `COC(=O)c1c(-c2ccccc2)c2cc(C)ccc2c(=O)n1Cc1ccccc1`: the “%Inh” value in the experiment on PIK3CG came to 0%; in the experiment with PIK4CB, 0%; in the experiment on PIKFYVE it was 0%; with PIM1, 2%; in the experiment on PIM2, 0%; with PIM3, 0%. Also, the “%Inh” value came out at 13% in the experiment on PIP5K1A; 20% with PIP5K1C; 5% in the experiment on PIP5K2B; 1% in the experiment on PIP5K2C; 0% in the experiment with PKAC-alpha; 0% with PKAC-beta. For the same compound, the “%Inh” value in the experiment with PKMYT1 turned out to be 13%; in the experiment with PKN1, 0%; in the experiment on PKN2, 0%; in the experiment on PLK1, 0%; with PLK2 it was 0%; with PLK3, 0%. The “%Inh” value in the experiment with PLK4 came to 0%; with PRKCD it was 3%.

As to `CCC(=O)c1c(-c2ccccc2)c2cc(Cl)ccc2c(=O)n1Cc1cc(S(C)(=O)=O)n(CCC(C)(C)O)n1`, the “%Inh” value with PIK3CG turned out to be 17%; in the experiment on PIK4CB, 0%; in the experiment with PIKFYVE, 0%; in the experiment on PIM1, 15%; in the experiment on PIM2, 2%; in the experiment on PIM3, 16%. In addition, the “%Inh” value came out at 0% with PIP5K1A; 0% in the experiment on PIP5K1C; 20% in the experiment with PIP5K2B; 0% in the experiment on PIP5K2C; 0% with PKAC-alpha; 0% in the experiment on PKAC-beta. The “%Inh” value with PKMYT1 amounted to 0%; in the experiment with PKN1, 0%; in the experiment on PKN2 it was 0%; in the experiment on PLK1, 0%; with PLK2 it was 0%; in the experiment with PLK3, 8%. Also, the “%Inh” value turned out to be 24% with PLK4 and 0% in the experiment with PRKCD.

Take `Nc1nc(-c2ccccc2F)c(-c2ccnc3ccccc23)s1` [GW560459]: the “%Inh” value is given as 0% in the experiment with PIK3CG; 0% in the experiment on PIK4CB; 0% with PIKFYVE; 0% in the experiment on PIM1; 0% in the experiment with PIM2; 3% in the experiment with PIM3. For the same compound, the “%Inh” value worked out at 13% with PIP5K1A; 46% in the experiment with PIP5K1C; 4% in the experiment with PIP5K2B; 59% with PIP5K2C; 0% with PKAC-alpha; 3% in the experiment with PKAC-beta. The “%Inh” value in the experiment on PKMYT1 was 0%; in the experiment with PKN1, 3%; in the experiment with PKN2 it was 0%; with PLK1 it was 2%; in the experiment with PLK2 it was 0%; with PLK3, 0%. In addition, the “%Inh” value in the experiment with PLK4 and in the experiment on PRKCD was 0% each time.

For the compound `Cc1cccc(-c2cc(-c3c[nH]nc3-c3ccccn3)ccn2)c1` [GW679395], the “%Inh” value is 0% with PIK3CG; 0% in the experiment on PIK4CB; 0% with PIKFYVE; 20% with PIM1; 0% in the experiment with PIM2; 0% in the experiment with PIM3. For the same compound, the “%Inh” value turned out to be 35% in the experiment with PIP5K1A; 54% with PIP5K1C; 0% in the experiment with PIP5K2B; 39% with PIP5K2C; 0% in the experiment on PKAC-alpha; 0% in the experiment with PKAC-beta. Moreover, the “%Inh” value is listed as 1% in the experiment on PKMYT1; 0% in the experiment with PKN1; 0% in the experiment with PKN2; 0% in the experiment with PLK1; 0% in the experiment with PLK2; 0% in the experiment on PLK3. Also, the “%Inh” value in the experiment with PLK4 and in the experiment on PRKCD was 0% throughout.
